Laboratory results reported in PubChem BioAssay (Tox21).
Results filed as inconclusive are left out. The source made the active and inactive calls. Unless noted, calls come from the whole dose curve; as a rule, active = well fitted curve in the direction sought with a large enough effect in the repeat runs; inconclusive = weak or mixed curves; inactive = no such curve, though single readings can be large; an effect the other way counts as inactive or inconclusive.

Columns and labels:
[1] = qHTS assay to identify small molecule antagonists of the estrogen related receptor signaling pathway with the pleiotropic PPARgamma coactivator (PGC) from Tox21 10K library (AID 1224841; call rule not given here; note: actives are mostly falling curves and most rising ones were filed inactive; nearly all actives have a fitted effect of over 50% in size)
Summary of the method: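 Luminescence read-out (One-Glo luciferase reagent, 30 min at room temperature) from PGC/ERR cells exposed to DMSO-dissolved test compounds for 18 h at 37 C; cells, 2,000 per well, had been preincubated 6 h before compound transfer.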

[2] = qHTS assay to identify small molecule agonists of the estrogen related receptor signaling pathway with the pleiotropic PPARgamma coactivator (PGC) from Tox21 10K library (AID 1224842); note: nearly all actives have a fitted effect of over 15% in size
Summary of the method: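 PGC/ERR reporter cells (NTP line) were seeded 2,000 per well, rested 6 h at 37 C/5% CO2, then pin-dosed with compounds in DMSO for 18 h at 37 C; luciferase read by One-Glo luminescence after 30 min at room temperature.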

[3] = qHTS assay to identify small molecule agonists of the hypoxia (HIF-1) signaling pathway - cell viability counter screen (AID 1224844; calls by dose curve; note: nearly all actives have a fitted effect of over 50% in size)
Summary of the method: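 CellTiter-Glo luminescence read-out, 30 min RT, taken in the same wells as the beta-lactamase HRE reporter assay; HRE-bla ME-180 cells, 0.5% dialyzed FBS, 17 hr compound treatment at 37C, 5% CO2.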

[4] = qHTS assay to identify small molecule agonists of H2AX (AID 1224845; active = well fitted activation curve with a large enough effect in the signal ratio in the repeat runs, not every such curve was filed as active; the % refers to the signal ratio)
Summary of the method: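 Wild-type CHO-K1 cells plated overnight, then exposed 3 hr at 37C to compounds at 15 concentrations (0.76% DMSO). Lysed, then HTRF anti-pH2AX(S139)-cryptate/anti-H2AX-d2 detection after 24 hr at room temperature; emissions 665 and 620 nm.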

[5] = qHTS assay to identify small molecule agonists of the hypoxia (HIF-1) signaling pathway (AID 1224846; active = well fitted activation curve with a large enough effect in the signal ratio in the repeat runs, not every such curve was filed as active; the % refers to the signal ratio)
Summary of the method: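 Beta-lactamase FRET read-out (CCF4-AM substrate) from ME-180 cells carrying an HRE-driven bla reporter, after 17 hrs compound exposure at 37C/5% CO2. Cells were seeded at 2,000 per well in 0.5% dialyzed FBS medium and preincubated 5 hrs.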

[6] = qHTS assay to identify small molecule agonists of H2AX - cell viability counter screen (AID 1224847; calls by dose curve; note: top concentration of the series differs between compounds; nearly all actives have a fitted effect of over 30% in size)
Summary of the method: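 For this counter screen, overnight-attached CHO-K1 cells received test compounds (15 concentrations, 0.76% DMSO final); 3 hr later at 37C, CellTiter-Glo reagent was added and luminescence recorded after 30 min at room temperature.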

[7] = qHTS assay to identify small molecule antagonists of the estrogen related receptor (ERR) signaling pathway from Tox21 library (AID 1224848); note: nearly all actives have a fitted effect of over 50% in size
Summary of the method: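 Tox21 10K compounds in DMSO tested for ERR pathway antagonism in NTP's ERR cell line; 18 h, 37 C exposure; ONE-Glo luminescence.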

[8] = qHTS assay to identify small molecule agonists of the estrogen related receptor (ERR) signaling pathway from Tox21 library (AID 1224849; calls by dose curve; note: nearly all actives have a fitted effect of over 15% in size); settings: ERR reporter cell line, ONE-Glo luciferase, 18 h; at 92.4 µM (top of the series) unless noted
Summary of the method: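 Luminescence readout (ONE-Glo, 30 min RT) after 18 h compound exposure at 37 C of NTP-supplied ERR reporter cells; cells were plated 6 h before compound addition by pin tool.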

[9] = qHTS RealTime-Glo MT Cell Viability Assay in HepG2 cells - 24 hour (AID 1224867); note: nearly all actives have a fitted effect of over 50% in size
Summary of the method: (§1)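 HepG2 suspension premixed with RealTime-Glo reagents is plated at 600 cells per well and left 5 h at 37 C/5% CO2. Compounds in DMSO then go in, and bioluminescence reflecting viable cell number is recorded over 40 h.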

[10] = qHTS RealTime-Glo MT Cell Viability Assay in HEK293 cells - 32 hour (AID 1224868)
Summary of the method: (§2)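 Reads taken at 0, 8, 16, 24, 32 and 40 h from the same wells. HEK293 cells (600/well) carried RealTime-Glo reagents from seeding, with compound added after a 5 h settle at 37 C.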

[11] = A CellTox Green Cytotoxicity Assay to monitor cytotoxicity in HEK293 cells - 0 hour (AID 1224869); note: nearly all actives have a fitted effect of over 50% in size
Summary of the method: (§3)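 Read-out: fluorescence of a cell-impermeant cyanine dye staining DNA of dead cells, proportional to cytotoxicity. HEK293, 600 cells/well with reagent, compound (23 nL DMSO) added after 5 h; reads at 0, 8, 16, 24, 32, 40 h.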

[12] = qHTS RealTime-Glo MT Cell Viability Assay in HepG2 cells - 40 hour (AID 1224870); note: nearly all actives have a fitted effect of over 50% in size
Summary of the method: (§4)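 HepG2 cells mixed with RealTime-Glo MT reagents (NanoLuc plus cell-permeant prosubstrate) were seeded at 600 cells/well, incubated 5 h at 37 C/5% CO2, then pinned with compounds in DMSO; nonlytic luminescence tracked viability during 40 h treatment.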

[13] = qHTS RealTime-Glo MT Cell Viability Assay in HEK293 cells - 16 hour (AID 1224872)
Summary of the method: as §2

[14] = qHTS RealTime-Glo MT Cell Viability Assay in HepG2 cells - 8 hour (AID 1224873); note: nearly all actives have a fitted effect of over 55% in size
Summary of the method: as §4

[15] = qHTS RealTime-Glo MT Cell Viability Assay in HEK293 cells - 40 hour (AID 1224874); settings: RealTime-Glo luminescence, active compounds read low; note: nearly all actives have a fitted effect of over 50% in size
Summary of the method: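 Luminescence readout at each listed time point; HEK293, 600 cells/well, RealTime-Glo MT reagent added with cells; compounds pinned (23 nL in DMSO) after 5 h at 37 C; continuous culture at 37 C.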

[16] = A CellTox Green Cytotoxicity Assay to monitor cytotoxicity in HepG2 cells - 16 hour (AID 1224876); note: nearly all actives have a fitted effect of over 45% in size
Summary of the method: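 HepG2, 600 cells/well premixed w/ CellTox Green; 5 h settle, 37 C/5% CO2; pintool cpd add (DMSO); 37 C, 40 h; fluorescence read at 0, 8, 16, 24, 32, 40 h.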

[17] = qHTS RealTime-Glo MT Cell Viability Assay in HepG2 cells - 32 hour (AID 1224877); note: nearly all actives have a fitted effect of over 55% in size
Summary of the method: as §1

[18] = biological target: Thyrotropin receptor (Homo sapiens) (UniProt P16473); experiment: qHTS assay to identify small molecule agonists of the thyroid stimulating hormone receptor (TSHR) signaling pathway (AID 1224843; calls by dose curve; note: nearly all actives have a fitted effect of over 45% in size)
Summary of the method: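 Using 15 concentrations per compound in triplicate, cAMP production was monitored in TSHR-HEK293 cells after 30 min compound incubation at RT; HTRF reagents followed, with fluorescence intensity recorded after 1 h.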

[19] = A CellTox Green Cytotoxicity Assay to monitor cytotoxicity in HEK293 cells - 24 hour (AID 1224875); note: nearly all actives have a fitted effect of over 45% in size
Summary of the method: as §3

[20] = A CellTox Green Cytotoxicity Assay to monitor cytotoxicity in HEK293 cells - 40 hour (AID 1224871); note: nearly all actives have a fitted effect of over 45% in size
Summary of the method: as §3
% is set by controls: 0 for no effect and ±100 for the full control effect.

Sequence of Thyrotropin receptor (Homo sapiens) (P16473 whole entry, looked up): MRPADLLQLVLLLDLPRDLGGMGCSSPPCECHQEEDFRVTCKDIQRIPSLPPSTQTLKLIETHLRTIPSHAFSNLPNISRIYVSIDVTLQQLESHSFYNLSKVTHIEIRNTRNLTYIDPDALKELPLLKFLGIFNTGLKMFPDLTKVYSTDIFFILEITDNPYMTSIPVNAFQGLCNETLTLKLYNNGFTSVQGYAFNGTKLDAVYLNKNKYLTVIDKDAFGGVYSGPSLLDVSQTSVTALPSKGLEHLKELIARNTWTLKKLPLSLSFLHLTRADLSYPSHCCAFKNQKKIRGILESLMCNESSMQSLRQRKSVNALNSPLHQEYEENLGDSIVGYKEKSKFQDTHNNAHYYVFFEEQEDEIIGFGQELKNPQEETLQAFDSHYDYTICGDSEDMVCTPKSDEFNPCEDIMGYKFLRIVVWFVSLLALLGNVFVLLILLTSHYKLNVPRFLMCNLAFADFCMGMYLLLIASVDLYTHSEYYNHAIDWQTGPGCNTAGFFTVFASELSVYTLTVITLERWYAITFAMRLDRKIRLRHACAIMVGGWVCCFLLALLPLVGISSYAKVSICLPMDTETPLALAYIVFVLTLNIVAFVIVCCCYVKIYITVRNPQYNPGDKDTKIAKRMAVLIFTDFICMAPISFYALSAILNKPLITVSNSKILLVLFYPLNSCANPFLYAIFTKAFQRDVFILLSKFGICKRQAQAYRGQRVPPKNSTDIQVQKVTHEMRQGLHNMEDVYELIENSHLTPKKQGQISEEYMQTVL

CCCc1ncc(C(=O)O)s1
inactive: Potency [1] | Potency [2] | outcome [3] | outcome [4] | outcome [5] | outcome [6] | outcome [7] | activity change, positive = activation [8] 3.45% [at 42.5 µM] | outcome [9] | outcome [10] | outcome [11] | outcome [12] | outcome [13] | outcome [14] | max response [15] 0.25% | Potency [16] | outcome [17]

CC/C=C\CCCCCCCCCCOC(C)=O
inactive: Potency [1] | Potency [2] | Potency [18] | outcome [4] | outcome [6] | outcome [7] | activity change, positive = activation [8] 0.807% | outcome [9] | outcome [10] | outcome [11] | outcome [12] | outcome [13] | max response [15] -0.318% | Potency [19] | Potency [16] | outcome [17]

C/C=C(\C)C(=O)OC/C=C(\C)CCC=C(C)C
inactive: Potency [1] | Potency [2] | outcome [3] | outcome [4] | outcome [5] | outcome [6] | outcome [7] | activity change, positive = activation [8] 10.5% | outcome [9] | outcome [10] | outcome [12] | Potency [20] | outcome [13] | outcome [14] | max response [15] 7.26% | Potency [19] | Potency [16] | outcome [17]

COc1cc2nc(N3CCN(C(=O)C4CCCO4)CC3)nc(N)c2cc1OC (stereo not drawn)
inactive: Potency [1] | Potency [2] | outcome [3] | outcome [4] | outcome [6] | outcome [7] | outcome [9] | outcome [10] | outcome [12] | Potency [20] | outcome [13] | outcome [14] | max response [15] -19.2% | Potency [16] | outcome [17]

CC(C)C[P+](C)(CC(C)C)CC(C)C
inactive: Potency [2] | Potency [18] | outcome [3] | outcome [4] | outcome [5] | outcome [6] | outcome [7] | activity change, positive = activation [8] -12.2% | outcome [9] | outcome [10] | outcome [11] | outcome [12] | outcome [13] | outcome [14] | max response [15] -17.7% | Potency [16] | outcome [17]

CC(C)(C)c1ccc(N)cc1
inactive: Potency [1] | Potency [2] | outcome [3] | outcome [4] | outcome [5] | outcome [6] | outcome [7] | outcome [9] | outcome [10] | outcome [11] | outcome [12] | Potency [20] | outcome [14] | max response [15] -2.84% | Potency [19] | outcome [17]

C=C(C)C(=O)OCCOC1CC2CC1C1C=CCC21 (stereo not drawn)
inactive: Potency [1] | Potency [2] | outcome [3] | outcome [4] | outcome [5] | outcome [6] | outcome [7] | outcome [9] | outcome [10] | outcome [11] | outcome [12] | Potency [20] | outcome [13] | outcome [14] | max response [15] 0.272% | Potency [19] | Potency [16] | outcome [17]

Cc1nnc(C(=O)NC(C)(C)c2nc(C(=O)NCc3ccc(F)cc3)c(O)c(=O)n2C)o1
inactive: Potency [1] | Potency [2] | Potency [18] | outcome [3] | outcome [5] | outcome [7] | activity change, positive = activation [8] 9.04% [at 42.5 µM] | outcome [9] | outcome [11] | outcome [12] | Potency [20] | outcome [13] | outcome [14] | max response [15] 21.7% | Potency [19] | Potency [16] | outcome [17]

C[C@@H](CN1CC(=O)NC(=O)C1)N1CC(=O)NC(=O)C1
inactive: Potency [1] | Potency [2] | outcome [3] | outcome [4] | outcome [5] | outcome [6] | outcome [7] | activity change, positive = activation [8] 3.58% [at 42.5 µM] | outcome [9] | outcome [10] | outcome [11] | outcome [12] | outcome [13] | outcome [14] | max response [15] -3.41% | Potency [19] | Potency [16] | outcome [17]

C=CCCCCCCCCCCCCCC
inactive: activation [2] -5.23% [at 19 µM] | activation [18] 2.45% [at 19 µM] | activity change, negative = cytotoxicity [3] -3.81% [at 15.8 µM] | activation (H2AX phosphorylation) [4] -0.234% [at 31.6 µM] | activation [5] -0.445% [at 15.8 µM] | activity change, negative = cytotoxicity [6] 0.186% [at 31.6 µM] | activity, negative = inhibition [7] 3.1% [at 19 µM] | activity change, positive = activation [8] 1.6% [at 19 µM] | activity change, negative = cytotoxicity [9] 0.31% [at 15.8 µM] | activity change, negative = cytotoxic [10] -0.171% [at 15.8 µM] | cytotoxicity [11] -0.258% [at 15.8 µM] | activity change, negative = cytotoxic [12] -8.43% [at 15.8 µM] | cytotoxicity increase [20] 0.351% [at 15.8 µM] | activity change, negative = cytotoxicity [13] -2.4% [at 15.8 µM] | viability change, negative = cytotoxic [14] 2.93% [at 15.8 µM] | activity change [19] -0.0594% [at 15.8 µM, active compounds read high] | cytotoxicity increase [16] 2.79% [at 15.8 µM] | activity change, negative = cytotoxic [17] -5.43% [at 15.8 µM]

NNC(=O)CCCCC(=O)NN
inactive: Potency [1] | Potency [2] | outcome [3] | outcome [4] | outcome [5] | outcome [7] | activity change, positive = activation [8] 0.359% | outcome [9] | outcome [10] | outcome [11] | outcome [12] | Potency [20] | outcome [13] | outcome [14] | max response [15] 3.47% | Potency [16] | outcome [17]

CNC(=O)c1c(I)c(NC(C)=O)c(I)c(C(=O)O)c1I
inactive: Potency [1] | Potency [2] | outcome [3] | outcome [4] | outcome [5] | outcome [6] | outcome [7] | activity change, positive = activation [8] 2.26% [at 42.5 µM] | outcome [9] | outcome [11] | outcome [12] | Potency [20] | outcome [13] | outcome [14] | max response [15] 3.75% | Potency [16] | outcome [17]

N=C(N)N1CCc2ccccc2C1
inactive: activation [2] 0.335% [at 8.39 µM] | activation [18] -1.09% [at 8.39 µM] | activity change, negative = cytotoxicity [3] 5.71% [at 6.97 µM] | activation (H2AX phosphorylation) [4] 0.461% [at 14 µM] | activity, negative = inhibition [7] 3.19% [at 8.39 µM] | activity change, positive = activation [8] 1.78% [at 8.39 µM] | activity change, negative = cytotoxicity [9] -0.623% [at 6.97 µM] | activity change, negative = cytotoxic [10] 0.854% [at 6.97 µM] | cytotoxicity [11] -7.02% [at 6.97 µM] | activity change, negative = cytotoxic [12] 0.674% [at 6.97 µM] | cytotoxicity increase [20] -5.28% [at 6.97 µM] | viability change, negative = cytotoxic [14] 0.945% [at 6.97 µM] | max response [15] 0.0826% | activity change, negative = cytotoxic [17] 0.278% [at 6.97 µM]

O=C(O)CCC(=O)Nc1ccc(S(=O)(=O)Nc2nccs2)cc1
inactive: Potency [1] | Potency [2] | outcome [3] | outcome [4] | outcome [7] | activity change, positive = activation [8] 8.26% [at 42.5 µM] | outcome [9] | outcome [10] | outcome [11] | outcome [12] | Potency [20] | outcome [14] | max response [15] 2.99% | Potency [19] | outcome [17]
